Bioassay records deposited in PubChem BioAssay by The Scripps Research Institute Molecular Screening Center.
Nox1 inh: human Nox1 inhibition. Q9Y5S8. HT29 cells, luminol chemiluminescence ROS. inhibition, % at 6.7 µM. actives 0.81% (n = 16,000)
Target sequence (Q9Y5S8 whole entry, looked up): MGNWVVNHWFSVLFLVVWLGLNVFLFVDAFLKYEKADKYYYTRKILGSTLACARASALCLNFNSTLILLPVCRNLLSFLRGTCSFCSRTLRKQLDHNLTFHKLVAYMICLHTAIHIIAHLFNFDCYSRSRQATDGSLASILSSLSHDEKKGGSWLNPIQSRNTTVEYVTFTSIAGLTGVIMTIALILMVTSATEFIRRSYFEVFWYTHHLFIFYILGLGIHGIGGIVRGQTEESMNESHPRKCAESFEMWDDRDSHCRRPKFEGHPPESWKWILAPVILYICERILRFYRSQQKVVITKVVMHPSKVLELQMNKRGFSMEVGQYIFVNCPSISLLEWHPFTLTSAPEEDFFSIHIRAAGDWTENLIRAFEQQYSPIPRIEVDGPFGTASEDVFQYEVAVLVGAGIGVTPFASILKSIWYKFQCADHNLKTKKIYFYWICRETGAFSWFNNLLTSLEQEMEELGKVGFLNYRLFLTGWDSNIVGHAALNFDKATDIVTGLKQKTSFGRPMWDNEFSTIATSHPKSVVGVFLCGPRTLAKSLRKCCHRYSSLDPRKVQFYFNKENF
PME-1 Maybridge: Maybridge compound blocking human PME-1. Q9Y570. recombinant PME-1, FP-Rh probe fluorescence polarization. inhibition, % at 9 µM. actives 0.5% (n = 16,000); in the data active = inhibition above about 30%
NOTCH agonist: agonists of NOTCH signaling; activation, % at 2.5 µM; AID 434982; actives 0.4% (n = 15,000); NOTCH signaling luciferase reporter cells, luminescence; in the data active = activation above about 2.2%
luminol inh ctr: luminol signal inhibition, Nox1 inhibitor counter-screen. HRP/luminol/H2O2 chemiluminescence counterscreen. actives 0.4% (n = 16,000). inhibition, % at 6.7 µM; note: reference of the scale not given here
Each line names hits and unclear results; the compound was inactive in the other large screens. In the library only some 2.2% were active in any assay of this set; here they are far more common. Cut-off read from the data, not from the text of the source, unless noted: active = inhibition above about 75%; inactive = the rest.

O=C(CCN1CCC(c2ccc(Cl)s2)=N1)c1ccc(Cl)s1	NOTCH agonist 3.4
O=C(NNc1c(Cl)cncc1Cl)c1ccc(F)cc1F	none
NNC(=O)CSc1cc(C(F)(F)F)nc2ccccc12	none
O=C(Nc1ccc(N2CCCCC2)cc1)Nc1ccccc1OC(F)(F)F	Nox1 inh 80.2
O=C(NNc1cc(Cl)cc(Cl)c1)c1ccc(F)cc1F	luminol inh ctr 75.5
S=c1[nH]nc(SCCSc2n[nH]c(=S)s2)s1	none (no result: NOTCH agonist)
CC(=O)Nc1sc(=Nc2ccc(C)c(C)c2)n(C(C)=O)c1-c1ccc2c(c1)OCO2	PME-1 Maybridge 35.3
